# PubChem BioAssay
# Active and inactive are the calls of the source. Unless noted, no rule for the calls is given here.
# Experiments:
# [1] = test system: Wnt5a (protein binding on small-molecule microarray); test: Wnt5a binders on small-molecule microarray, primary screen, biophysical, 635/667 nm fluorescence (AID 1142); settings: 635 nm fluorescence, higher = more signal;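 also: fluorescence read at 667 nm with signal to noise per printed feature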
# [2] = cell viability in Huh7 cells, primary screen, cytotoxicity control for HCV replication inhibitor project, CellTiter-Glo luminescence, basal, 48 h (AID 1143); settings: Huh7 HCV replicon, higher = more signal, called active from +8 up or from −8 down;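 also: Huh7 hepatoma cells carrying a hepatitis C replication reporter with no stimulus; test concentration not given here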
# [3] = P. aeruginosa biofilm formation inhibitors, primary screen, PAO1 strain, BacTiter-Glo luminescence, LB-PBS (AID 1144); settings: 12 h, higher = more signal
# [4] = CREB reporter modulators without forskolin, primary screen, cell-based, PC12, CRE-LacZ reporter, unstimulated (AID 1145); settings: no forskolin, luminescence, 4.5 h, higher = more signal, called active from +8 up or from −8 down
# [5] = CREB reporter modulators under forskolin, primary screen, cell-based, PC12, CRE-LacZ reporter, forskolin-stimulated (AID 1146); settings: luminescence, 4.5 h, higher = more signal, called active from +8 up or from −8 down;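 also: PC12 cells with 6xCRE LacZ reporter stimulated by forskolin 10 µM; beta-galactosidase reporter signal reflecting CREB driven transcription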
# [6] = molecular target: Streptavidin (Streptomyces avidinii) (UniProt P22629); test: streptavidin binders on small-molecule microarray, primary screen, artefact control for SMM compound annotation, biophysical, 635/667 nm fluorescence (AID 1147); settings: streptavidin binding, higher = more signal;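 also: signal reflects streptavidin binding to arrayed compounds as a control protein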
# [7] = small-molecule binders of probe aInhba, primary screen, biochemical, small-molecule microarray, 635/667 nm fluorescence (AID 1148); settings: higher = more signal;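 also: score merges 667nm spot fluorescence with signal-to-noise for antibody binding to printed compounds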
# Torsin-1A (Homo sapiens) [8] = molecular target: Torsin-1A (Homo sapiens) (UniProt O14656); test: torsin A binders from cell lysate, primary screen, small-molecule microarray, wild-type, 635/667 nm (AID 1149); settings: COS7 hTOR1A-WT lysate, 635 nm fluorescence, higher = more signal
# Torsin-1A (Homo sapiens) [9] = molecular target: Torsin-1A (Homo sapiens) (UniProt O14656); test: small-molecule binders of mutant TOR1A in lysate, primary screen, cell lysate, small-molecule microarray, COS7 lysate, 635/667 nm fluorescence (AID 1150); settings: COS7 hTOR1A mutant lysate, 635 nm fluorescence, higher = more signal;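 also: score pools 667 nm emission and signal to noise measuring lysate protein binding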
# [10] = test system: Sonic hedgehog protein (Shh); test: small-molecule binders of Shh protein, primary screen, biochemical, small-molecule microarray, 635/667 nm fluorescence (AID 1151); settings: small-molecule microarray binding, 635 nm fluorescence; higher = more signal;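 also: Shh protein binding to compounds spotted on small-molecule microarray slides; score combines spot fluorescence intensity with signal-to-noise across triplicate slides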
# [11] = E. coli DRC41 culture turbidity changes, primary screen, E. coli filamentation inducer project, strain DRC41, OD650, 48 h (AID 1152);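 also: E. coli MC1000 strain DRC41 lacking acrAB efflux pump and sulA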; settings: E. coli DRC41 (acrAB sulA), higher = more signal, called active from +8 up or from −8 down
# [12] = small-molecule binders of probe aLefty1, primary screen, biochemical, small-molecule microarray, 635/667 nm fluorescence (AID 1153); settings: higher = more signal;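 also: score merges spot fluorescence with signal-to-noise ratio from the scanned slide images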
# [13] = PSAC antagonists in infected red cells, primary screen, cell-based, P. falciparum Indochina, OD700, 1 h (AID 1154); settings: P. falciparum Indochina infected RBC osmotic lysis, higher = more signal, called active from +8 up or from −8 down
# [14] = PSAC antagonists in infected red cells, primary screen, cell-based, P. falciparum Indochina, OD700, 2 h (AID 1155);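 also: lysis reports solute entry through the parasite surface anion channel PSAC; channel blockers reduce lysis of infected cells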; settings: P. falciparum Indochina infected erythrocytes, osmotic lysis OD700; higher = more signal, called active from +8 up or from −8 down
# [15] = osmotic lysis modulators in infected erythrocytes, primary screen, PSAC antagonist project, cell-based, P. falciparum Indochina, OD700, 3 h (AID 1156); settings: higher = more signal, called active from +8 up or from −8 down
# [16] = PSAC antagonists in infected red cells, primary screen, cell-based, P. falciparum Indochina, OD700, 18 h (AID 1157); settings: P. falciparum Indochina infected erythrocytes, osmotic lysis OD700, 18 h; higher = more signal, called active from +8 up or from −8 down
# [17] = modulators of S6 phosphorylation in cells, primary screen, cell-based, A549, cytoblot, luminescence, serum-stimulated (AID 1158); settings: A549 phospho-S6 cytoblot, 5 h, higher = more signal;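 also: serum-stimulated A549 lung adenocarcinoma cells; signal is phosphorylated S6 detected by cytoblot immunostaining with HRP secondary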
# [18] = molecular target: NADPH oxidase 2 (Homo sapiens) (UniProt P04839); test: NOX2-dependent H2O2 signal modulators, primary screen, NOX inhibitor project, cell-based, HEK293-NOX2, PMA-stimulated, Amplex Red fluorescence (AID 1159); settings: 45 min, higher = more signal, called active from +8 up or from −8 down; also: test concentration not given here
# [19] = molecular target: NADPH oxidase 4 (Homo sapiens) (UniProt Q9NPH5); test: NOX4-dependent H2O2 signal modulators, primary screen, NOX inhibitor project, cell-based, HEK293-NOX4, tetracycline-induced, Amplex Red fluorescence (AID 1160); settings: 45 min, higher = more signal, called active from +8 up or from −8 down
# [20] = molecular target: NADPH oxidase 5 (Homo sapiens) (UniProt Q96PH1); test: NOX5-dependent H2O2 signal modulators, primary screen, NOX inhibitor project, cell-based, HEK293-NOX5, Amplex Red fluorescence (AID 1161); settings: HEK293-NOX5, ionomycin, 45 min, higher = more signal
# NADPH oxidase 5 (Homo sapiens), sequence (Q96PH1 whole entry, looked up): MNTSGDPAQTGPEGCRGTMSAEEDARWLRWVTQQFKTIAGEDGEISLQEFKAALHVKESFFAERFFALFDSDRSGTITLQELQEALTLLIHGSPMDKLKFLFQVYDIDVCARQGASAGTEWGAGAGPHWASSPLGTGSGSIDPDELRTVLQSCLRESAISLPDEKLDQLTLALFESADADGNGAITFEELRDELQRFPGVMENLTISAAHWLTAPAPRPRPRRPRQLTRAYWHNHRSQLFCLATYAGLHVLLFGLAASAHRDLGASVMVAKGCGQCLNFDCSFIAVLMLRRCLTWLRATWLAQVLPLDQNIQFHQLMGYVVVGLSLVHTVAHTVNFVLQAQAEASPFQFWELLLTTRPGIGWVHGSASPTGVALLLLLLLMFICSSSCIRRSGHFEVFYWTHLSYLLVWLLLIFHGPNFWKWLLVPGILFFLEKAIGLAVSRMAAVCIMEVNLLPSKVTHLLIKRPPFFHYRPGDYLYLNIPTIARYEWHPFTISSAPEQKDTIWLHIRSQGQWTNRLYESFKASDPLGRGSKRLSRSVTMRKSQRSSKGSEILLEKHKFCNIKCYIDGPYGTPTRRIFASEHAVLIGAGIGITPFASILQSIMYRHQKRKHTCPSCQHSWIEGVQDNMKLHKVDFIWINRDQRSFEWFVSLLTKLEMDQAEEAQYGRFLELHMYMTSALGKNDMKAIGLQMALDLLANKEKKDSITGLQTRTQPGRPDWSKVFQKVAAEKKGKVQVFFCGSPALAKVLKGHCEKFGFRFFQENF
# Torsin-1A (Homo sapiens), sequence (O14656 whole entry, looked up): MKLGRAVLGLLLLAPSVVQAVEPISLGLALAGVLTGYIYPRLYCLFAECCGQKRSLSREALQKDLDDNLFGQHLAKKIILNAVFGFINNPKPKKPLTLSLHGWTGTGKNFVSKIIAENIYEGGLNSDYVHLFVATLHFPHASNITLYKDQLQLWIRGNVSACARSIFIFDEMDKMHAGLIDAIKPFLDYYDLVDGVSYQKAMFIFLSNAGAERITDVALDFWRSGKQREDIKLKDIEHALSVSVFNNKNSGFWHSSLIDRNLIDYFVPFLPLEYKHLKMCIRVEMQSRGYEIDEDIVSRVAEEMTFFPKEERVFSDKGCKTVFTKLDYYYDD
# NADPH oxidase 2 (Homo sapiens), sequence (P04839 whole entry, looked up): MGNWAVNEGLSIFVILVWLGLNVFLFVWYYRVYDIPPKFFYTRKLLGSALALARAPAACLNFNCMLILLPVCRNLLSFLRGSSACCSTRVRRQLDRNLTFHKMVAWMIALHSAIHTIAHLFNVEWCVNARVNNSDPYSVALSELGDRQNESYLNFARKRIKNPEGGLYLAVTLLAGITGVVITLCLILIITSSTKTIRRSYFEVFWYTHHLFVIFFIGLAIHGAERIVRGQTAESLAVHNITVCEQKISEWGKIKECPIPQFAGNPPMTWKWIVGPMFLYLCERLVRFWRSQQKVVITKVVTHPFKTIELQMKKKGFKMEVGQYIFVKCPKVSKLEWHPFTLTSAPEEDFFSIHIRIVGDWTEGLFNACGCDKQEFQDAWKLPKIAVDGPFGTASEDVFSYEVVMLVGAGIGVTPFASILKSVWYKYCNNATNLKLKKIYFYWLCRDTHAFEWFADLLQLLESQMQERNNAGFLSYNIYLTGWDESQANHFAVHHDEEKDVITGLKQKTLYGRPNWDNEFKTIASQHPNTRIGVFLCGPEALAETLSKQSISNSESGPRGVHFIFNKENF
# Streptavidin (Streptomyces avidinii), sequence (P22629 whole entry, looked up): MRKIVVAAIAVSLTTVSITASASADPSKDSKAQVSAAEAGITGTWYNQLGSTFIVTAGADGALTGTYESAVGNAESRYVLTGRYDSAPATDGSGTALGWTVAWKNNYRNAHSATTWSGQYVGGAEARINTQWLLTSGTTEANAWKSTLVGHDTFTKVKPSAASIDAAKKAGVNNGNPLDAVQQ
# NADPH oxidase 4 (Homo sapiens), sequence (Q9NPH5 whole entry, looked up): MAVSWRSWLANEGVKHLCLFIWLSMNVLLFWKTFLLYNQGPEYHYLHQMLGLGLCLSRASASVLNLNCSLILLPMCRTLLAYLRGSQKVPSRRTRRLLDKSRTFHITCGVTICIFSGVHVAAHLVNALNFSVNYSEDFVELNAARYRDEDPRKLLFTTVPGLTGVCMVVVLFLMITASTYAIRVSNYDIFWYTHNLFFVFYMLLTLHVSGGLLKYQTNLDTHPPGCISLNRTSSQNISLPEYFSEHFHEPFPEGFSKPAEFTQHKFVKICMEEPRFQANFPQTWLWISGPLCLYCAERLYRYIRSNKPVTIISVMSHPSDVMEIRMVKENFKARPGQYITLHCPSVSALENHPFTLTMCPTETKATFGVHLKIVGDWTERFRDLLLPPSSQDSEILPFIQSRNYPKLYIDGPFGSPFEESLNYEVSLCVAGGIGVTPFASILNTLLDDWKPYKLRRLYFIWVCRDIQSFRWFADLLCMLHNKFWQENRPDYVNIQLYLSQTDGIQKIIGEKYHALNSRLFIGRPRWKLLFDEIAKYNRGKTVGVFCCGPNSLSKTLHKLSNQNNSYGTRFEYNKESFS
Compound,composite z-score [1],z-score [2],z-score [3],z-score [4],z-score [5],composite z-score [6],composite z-score [7],composite z-score (Torsin-1A (Homo sapiens) [8]),composite z-score (Torsin-1A (Homo sapiens) [9]),composite z-score [10],z-score [11],composite z-score [12],z-score [13],z-score [14],z-score [15],z-score [16],z-score [17],z-score [18],z-score [19],z-score [20]
CC(C)=CCCC(C)=CCON=C1C[C@@H](O)[C@@H](O)[C@@H]2[C@@H]3C(=O)N(c4cccc(Oc5ccccc5)c4)C(=O)[C@@H]3CC[C@H]12,-0.022,-1.47 (inactive),1.73 (inactive),-0.205 (inactive),-0.158 (inactive),-0.11,-0.128,0.575,0.704,1.51,0.349 (inactive),0.0363,2.26 (inactive),1.25 (inactive),0.17 (inactive),0.722 (inactive),0.34,-1.35 (inactive),0.0399 (inactive),-0.583
C[C@H]1CC[C@H]2C(=O)N[C@H](Cc3ccccc3)C(=O)N2[C@@H]1c1ccccc1,0.132,0.21 (inactive),0.108 (inactive),-0.072 (inactive),0.901 (inactive),0.119,-0.233,0.345,0.52,0.401,0.584 (inactive),-0.108,-0.189 (inactive),0.405 (inactive),-0.304 (inactive),0.294 (inactive),-0.0623,0.727 (inactive),-0.32 (inactive),-0.119
C#CCCCON=C1[C@H]2CCn3c(=O)n(Cc4cc5c(cc4Cl)OCO5)c(=O)n3[C@H]2[C@H](O)[C@@H]2O[C@H]12,0.272,0.256 (inactive),-0.55 (inactive),-0.207 (inactive),0.959 (inactive),0.23,-0.0375,0.0703,0.248,1.08,-0.248 (inactive),-0.101,0.649 (inactive),0.581 (inactive),0.579 (inactive),0.035 (inactive),-0.345,-0.331 (inactive),0.367 (inactive),-0.275
CC(=O)OC[C@H]1O[C@H](CC=NO[C@H](C)c2cn([C@@H]3COC[C@H]3O)nn2)C=C[C@@H]1OC(C)=O,0.104,-0.29 (inactive),-0.745 (inactive),-0.724 (inactive),-0.538 (inactive),0.182,-0.0494,-0.0469,-0.108,0.165,-0.676 (inactive),-0.27,-0.279 (inactive),-1.7 (inactive),-0.115 (inactive),-1.7 (inactive),1.22,-1.01 (inactive),0.127 (inactive),0.0052
CCOC(=O)[C@H](Cc1ccccc1)NC(=O)CCC1CC(OC(=O)NCc2cccc3ccccc23)CC2(CCCC(COC(=O)NCCOc3ccccc3)O2)O1 (stereo not given in full),-0.0525,-2.73 (inactive),-1.35 (inactive),-0.523 (inactive),0.57 (inactive),0.419,0.0667,0.0468,1.47,0.825,-1.98 (inactive),-0.0094,-0.623 (inactive),-0.824 (inactive),0.48 (inactive),-1.33 (inactive),1.01,0.0124 (inactive),0.762 (inactive),1.06
CCOC(=O)[C@H](Cc1ccccc1)NC(=O)CCC1CC(OC(=O)NCc2cccc3ccccc23)CC2(CCCC(COC(=O)NCC3CCCCC3)O2)O1 (stereo not given in full),0.297,-0.213 (inactive),-0.441 (inactive),-0.343 (inactive),0.895 (inactive),0.307,0.0155,0.156,0.224,0.955,0.0278 (inactive),-0.0662,1.78 (inactive),-0.393 (inactive),-1.94 (inactive),-0.611 (inactive),-0.154,0.746 (inactive),0.745 (inactive),0.517
CO[C@@H]1[C@H](O)CO[C@H]1C=Cc1ccccc1,-0.174,-0.536 (inactive),0.165 (inactive),-0.164 (inactive),-0.43 (inactive),-0.223,-0.182,-0.518,0.0143,-0.0147,-0.0624 (inactive),-0.0559,2.7 (inactive),0.178 (inactive),0.837 (inactive),-0.0932 (inactive),0.722,-0.403 (inactive),-0.898 (inactive),1.23
COc1ccc(COC(=O)NN=C2C[C@@H](O)[C@@H](O)[C@@H]3[C@@H]4C(=O)N(c5cccc(Oc6ccccc6)c5)C(=O)[C@@H]4CC[C@H]23)cc1,-0.142,-3.56 (inactive),0.111 (inactive),-0.293 (inactive),0.505 (inactive),0.993,-0.0375,-0.135,-0.144,-1.44,0.249 (inactive),0.4,3.48 (inactive),-0.469 (inactive),1.89 (inactive),-2.15 (inactive),0.0187,-1.26 (inactive),-1.6 (inactive),-1.49
O=C1C=C[C@@H](O)[C@@H]2[C@@H]3C(=O)N(C4CCCCC4)C(=O)[C@@H]3CC[C@@H]12,0.474,-2.62 (inactive),0.411 (inactive),0.25 (inactive),0.915 (inactive),-0.748,0.177,0.54,0.595,0.781,-0.188 (inactive),-0.0501,0.0831 (inactive),-0.0709 (inactive),-0.446 (inactive),0.0822 (inactive),-0.493,0.33 (inactive),0.563 (inactive),-0.266
